# Rows were chosen to be rich in hits. Some 28% of all compounds tested hit in one or more screens of this group.
# CYP2C19 inh = inhibitors of human CYP2C19; actives 21% (n = 96,000); AID 778; inhibition, % at 5 µM; CYP2C19 Supersomes, luciferin-H EGE luminescence, 30 min;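 active means CYP2C19 inhibition above a set limit at 5 µM in the primary screen, cut at about 50% in these data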;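 further: plate controls were negative control wells for no effect and 2.5 mM tranylcypromine positive control for full effect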
# CYP2C9 inh = inhibitors of human CYP2C9. P11712. CYP2C9 Supersomes, luciferin-H conversion, luminescence. inhibition, % at 5 µM. actives 20% (n = 96,000). AID 777;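 active means blocking of liver enzyme CYP2C9 beyond about 50% at 5 µM, limit read from the data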
# CD11b adhes enh = CD11b/CD18-fibrinogen binding enhancement | P05107+P11215 | K562 CD11b/CD18 adhesion to fibrinogen, ATPlite luminescence | activation, % at 10 µM | actives 0.07% (n = 93,000) | AID 1499;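 active means 10 µM primary screen giving 50% or more activity, confirmed by 40% or more on retest at that dose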
# Target sequence (P05107 whole entry, looked up, other chains not shown): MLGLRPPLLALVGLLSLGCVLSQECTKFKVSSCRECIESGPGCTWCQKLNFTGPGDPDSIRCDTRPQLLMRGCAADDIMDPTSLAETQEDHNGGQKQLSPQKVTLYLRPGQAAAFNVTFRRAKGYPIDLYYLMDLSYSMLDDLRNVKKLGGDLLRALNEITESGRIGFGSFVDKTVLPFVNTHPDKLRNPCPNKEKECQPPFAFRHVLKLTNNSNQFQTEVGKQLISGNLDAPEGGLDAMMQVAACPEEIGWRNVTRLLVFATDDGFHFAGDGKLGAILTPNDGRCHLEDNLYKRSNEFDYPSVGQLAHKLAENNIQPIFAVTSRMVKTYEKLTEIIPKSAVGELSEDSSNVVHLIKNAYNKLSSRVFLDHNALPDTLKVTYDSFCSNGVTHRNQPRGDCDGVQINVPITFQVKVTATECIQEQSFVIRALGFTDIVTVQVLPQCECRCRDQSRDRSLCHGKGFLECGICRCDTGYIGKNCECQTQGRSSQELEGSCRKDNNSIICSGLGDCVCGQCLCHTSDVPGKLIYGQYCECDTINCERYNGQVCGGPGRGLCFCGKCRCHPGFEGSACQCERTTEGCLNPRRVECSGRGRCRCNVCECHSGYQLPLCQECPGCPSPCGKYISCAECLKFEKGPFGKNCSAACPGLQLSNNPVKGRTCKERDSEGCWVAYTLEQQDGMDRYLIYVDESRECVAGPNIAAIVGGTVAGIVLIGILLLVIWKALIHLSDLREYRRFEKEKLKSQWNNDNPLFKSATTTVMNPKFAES
# CYP2C9 activ = CYP2C9 (human) activation | actives 1.4% (n = 96,000) | P11712 | AID 1024 | recombinant CYP2C9, luciferin-H conversion, luminescence; hits give high values; factor 1 = untreated enzyme, 0 = blocked | activation factor at 5 µM;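 active means activation factor of 2 or more for CYP2C9 at a 5 µM dose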;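 further: 0 = sulfaphenazole-blocked wells and 1 = vehicle-only wells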
# Mac1 fbg inh = inhibitors of human CD11b/CD18 binding to fibrinogen | P05107+P11215 | inhibition, % at 10 µM | K562 CD11b/CD18 adhesion to fibrinogen, ATPlite luminescence; Mn2+ added to activate the integrin | actives 0.54% (n = 93,000);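 active means primary inhibition of 50% or more at 10 µM, then 40% or more on retest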
# CYP2C19 activ = increases human CYP2C19 enzyme activity. activation factor at 5 µM. P33261. 96,000 tested, under 10 active. recombinant CYP2C19, luciferin-H EGE luminescence; hits give high values; 0 = fully inhibited enzyme, 1 = untreated enzyme. AID 1025;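 active means activation factor of at least 2 at 5 µM in the primary screen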;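 further: 0 = wells with 2.5 mM tranylcypromine and 1 = vehicle-only wells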
# The depositor's hits bear a star; . = not tested or not shown.
SMILES,CYP2C19 inh,CYP2C9 inh,CD11b adhes enh,CYP2C9 activ,Mac1 fbg inh,CYP2C19 activ
COC(=O)c1ccc(COC(=O)CNC(=O)c2ccco2)cc1,12,14,-3,0.9,-2,0.9
CCC(COC(=O)Nc1cccc(C)c1)NC(=O)OCC(C)C (configuration not stated),93*,55*,-3,0.4,1,0.1
COc1cc(SC)ccc1C(=O)NCCOc1ccc(C)c(C)c1,.,.,-2,.,55,.
CC1CCN(C(=O)Cn2c(=O)n(Cc3ccc4c(c3)OCO4)c(=O)c3ccccc32)CC1,22,54*,-1,0.5,-12,0.8
CCOc1ccc(S(=O)(=O)Nc2ccccc2C(=O)NCC2CCCO2)cc1 (configuration not stated),71*,35,-4,0.7,3,0.3
Cn1c(NC(=O)c2cccc(Cn3cc(Cl)cn3)c2)nc2ccccc21,2,-3,4,1,-2,1
Cc1nc(NC(=O)CSc2cc(C)c3ccccc3n2)c(Cl)cc1Cl,.,.,5,.,14,.
CS(=O)(=O)N(CC(=O)Nc1ccccc1Sc1ccccc1)c1ccc(F)cc1,28,61*,-4,0.4,24,0.7
CCOC(=O)c1ccc(NC(=O)CCc2nc(-c3ccccc3)no2)cc1,6,50*,-8,0.5,7,0.9
CCOC(=O)N1CCN(C(=O)C2CCCN(S(=O)(=O)c3ccc(C)cc3)C2)CC1 (configuration not stated),53*,-57,2,1.6,20,0.5
CN(Cc1ccccc1)S(=O)(=O)c1ccc(NC(=S)NC(=O)C2CCCC2)cc1,2,4,.,1,.,1
CCCCOP(=O)(c1ccc(N(C)C)cc1)C(O)c1ccccc1F (configuration not stated),34,5,-1,1,19,0.7
CCCOc1ccc2oc(=O)c3c(c2c1)CCCN3C(=O)CN1CCN(c2ncccn2)CC1,63*,65*,-1,0.3,2,0.4
C=CCNc1cc(C)oc(=O)c1C(=O)CCC,-2,-26,2,1.3,-22,1
CC(C)CN(C(=O)c1cc2ccccc2o1)c1c(N)n(CC(C)C)c(=O)[nH]c1=O,.,.,0,.,-2,.
Cc1ccc(C)c(NC(=O)CS(=O)(=O)c2c[nH]c3ccccc23)c1,70*,-212,-4,3.1*,10,0.3
N#Cc1ccccc1CSc1nc(N2CCCCC2)nc(N2CCCCC2)n1,10,49,-1,0.5,0,0.9
Cc1nn(Cc2ccc(C(=O)Nc3ccc(C(=O)OC(C)C)cc3)o2)c(C)c1Cl,46,63*,4,0.4,25,0.5
Cc1ccc(-n2c(C)cc(C(=O)COC(=O)c3c(C)noc3C)c2C)cc1,10,20,-10,0.8,91,0.9
O=C(/C=C/c1ccccc1Cl)c1cccnc1,54*,13,4,0.9,-10,0.5
COc1cc(/C=N/NC(=S)Nc2cccc(S(=O)(=O)N(C)C)c2)cc(OC)c1O,.,.,2,.,13,.
COc1ccc2nc(NC(=O)CSc3ccccc3)sc2c1,31,63*,-6,0.4,-20,0.7
COc1ccc(C2C3=C(CC(C)(C)CC3=O)Nc3c2c(=O)[nH]c(=O)n3Cc2ccccc2)cc1OC (configuration not stated),16,0,3,1,-15,0.8
CCCCCCc1cc2cc(S(=O)(=O)c3ccc(F)cc3)c(=O)oc2cc1O,.,.,-6,.,46,.
COc1cc(C(=O)Nc2nc3ccc(S(=O)(=O)N4CCOCC4)cc3s2)cc(OC)c1OC,54*,79*,12,0.2,2,0.5
SMILES,CYP2C19 inh,CYP2C9 inh,CD11b adhes enh,CYP2C9 activ,Mac1 fbg inh,CYP2C19 activ
CCOc1ccc(CNC(=O)C(CC)n2nc(C)n3c(cc4occc43)c2=O)cc1OC (configuration not stated),20,75*,10,0.3,-16,0.8
c1ccc(-n2ncc3c(N4CCN(c5ccccn5)CC4)nc(N4CCCCCC4)nc32)cc1,18,27,-1,0.7,28,0.8
Cc1noc(C)c1CSc1nc2ccccc2s1,94*,39,0,0.6,-17,0.1
O=S1(=O)N=C2CCCCCN2C(c2ccncc2)N1 (configuration not stated),-4,-13,-2,1.1,-13,1
CN(C)Cc1nc2ccccc2c(=O)n1Cc1nc(-c2cc3ccccc3o2)cs1,18,70*,1,0.3,-1,0.8
O=C(CSc1nnc(-c2ccc(O)cc2)n1Cc1ccco1)c1ccccc1,38,50*,0,0.5,-32,0.6
Cc1cc(Cl)c(S(=O)(=O)NCc2ccccc2)cc1OCC(N)=O,4,4,-3,1,-28,1
CC(C)c1nc(N2CCN(C(=O)c3ccco3)CC2)c2c3c(sc2n1)CCCC3,38,58*,.,0.4,.,0.6
CC(=O)c1ccc(OCC(O)CN2CCN(c3ccccn3)CC2)cc1 (configuration not stated),34,19,-1,0.8,-4,0.7
O=C(CCc1ccccc1O)N/N=C/c1ccc(Sc2cccc3cccnc23)o1,49,99*,-5,0,17,0.5
CCC1(CC)C(=O)C(C)(C)C(=O)OC1c1ccccn1 (configuration not stated),33,60*,2,0.4,2,0.7
Cc1noc(C)c1S(=O)(=O)N1CCN(Cc2ccc3c(c2)OCO3)CC1,48,15,0,0.8,-6,0.5
CCOC(=O)CN1C(=O)C(=O)c2cccc(C)c21,2,32,0,0.7,-12,1
Cc1ccc2c(CN3CCN(S(=O)(=O)c4ccc5c(c4)OCCO5)CC3)cc(=O)oc2c1C,71*,70*,-2,0.3,14,0.3
CCOc1ccc(-c2nc(N)ncc2-c2ccccc2)c(O)c1,12,27,1,0.7,-9,0.9
Cc1c(NC(=O)CSc2nnc(-c3cccc(Cl)c3)o2)c(=O)n(-c2ccccc2)n1C,0,32,3,0.7,-21,1
Cc1ccccc1NC(=O)c1cc(S(=O)(=O)N2CCOCC2)ccc1F,1,4,2,1,2,1
O=S(=O)(NCCc1cn2ccccc2n1)c1cccs1,18,3,-2,1,-52,0.8
Cc1ccc(S(=O)(=O)N2CCN(c3cc4c(cc3[N+](=O)[O-])n(C)c(=O)n4C)CC2)cc1,76*,81*,-3,0.2,-25,0.2
CN(c1ccc(Cl)cc1)c1cc(=O)n(C)c2ccccc12,100*,97*,0,0,1,0
COc1ccc(S(=O)(=O)n2oc(=O)cc2-c2ccccc2)cc1OC,97*,-91,3,1.9,3,0
O=C(c1coc2ccccc2c1=O)N1CCN(c2cccc(C(F)(F)F)c2)CC1,24,53*,.,0.5,.,0.8
